Measured values: PubChem BioAssay (NCATS)
Results filed as inconclusive are left out. Calls of active or inactive are those of the source. Unless noted, calls come from the whole dose curve; as a rule, active = well fitted curve in the direction sought with a large enough effect; inconclusive = small, poorly fitted or top-dose-only effect, or another doubt; inactive = no such curve, though single readings can be large; an effect the other way counts as inactive or inconclusive.

Legend:
[1] = target: Alpha-galactosidase (Coffea arabica) (UniProt Q42656); assay: Counterscreen for Glucocerebrosidase Inhibitors: qHTS Assay for Coffee Bean alpha-Galactosidase at pH 4.5 (AID 957); note: series mostly up to about 77 µM
Procedure, shortened: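 Coffee bean enzyme (2 nM) with 80 uM 4-methylumbelliferyl alpha-D-galactopyranoside in 50 mM citric acid, 0.005% Tween-20, pH 4.5, 20 min at room temperature; compounds 0.7 nM–77 uM. Stopped at pH 10, fluorescence 365/440 nm; AC50 from Hill fits.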

[2] = target: Alpha-galactosidase (Coffea arabica) (UniProt Q42656); assay: Counterscreen for Glucocerebrosidase Inhibitors: qHTS Assay for Coffee Bean alpha-Galactosidase at pH 5.9 (AID 998)
Procedure, shortened: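 Green coffee bean enzyme (2 nM final) was incubated with compounds (0.7 nM–77 uM) and 4-methylumbelliferyl alpha-D-galactopyranoside (80 uM) in citrate buffer pH 5.9, 20 min at room temperature. High-pH stop; fluorescence 365/440 nm; AC50 from Hill fits.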

[3] = Validation screen for inhibitors of Lassa infection (AID 463096; calls by dose curve)
[4] = Inducers of the Endoplasmic Reticulum Stress Response (ERSR) in human glioma: Validation (AID 504836)
Procedure, shortened: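 Stably transfected U87-MG human glioma cells carrying a GRP78-based luminescent sensor were seeded at 1000 cells/well, pin-dosed with compounds and incubated 16 h. Luciferase reagent was then added, and end-point luminescence was read after 10 min at room temperature.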

[5] = qHTS for Inhibitors of the Functional Ribonucleoprotein Complex (vRNP) of Lassa (LASV) Arenavirus: LASV Primary Screen - GLuc reporter signal (AID 1347082; calls by dose curve; tested in HEK293 reporter line; note: series mostly up to about 57 µM; nearly all actives have a fitted effect of over 60% in size)
[6] = qHTS for Inhibitors of the Functional Ribonucleoprotein Complex (vRNP) of Lassa (LASV) Arenavirus: Viability assay - alamar blue signal for LASV Primary Screen (AID 1347083; calls by dose curve; tested in HEK293 reporter line; note: series mostly up to about 57 µM; nearly all actives have a fitted effect of over 80% in size)
[7] = qHTS for Inhibitors of the Functional Ribonucleoprotein Complex (vRNP) of Lymphocytic Choriomeningitis Arenaviruses (LCMV): Viability assay - alamar blue signal for LCMV Primary Screen (AID 1347085; calls by dose curve; tested in HEK293 reporter line; note: series mostly up to about 57 µM; nearly all actives have a fitted effect of over 80% in size)
[8] = target: Nucleoprotein (Lymphocytic choriomeningitis virus (strain Armstrong)) (UniProt P09992); assay: qHTS for Inhibitors of the Functional Ribonucleoprotein Complex (vRNP) of Lymphocytic Choriomeningitis Arenaviruses (LCMV): LCMV Primary Screen - GLuc reporter signal (AID 1347086; calls by dose curve; note: series mostly up to about 57 µM; nearly all actives have a fitted effect of over 70% in size)

Measured: Potency

Nucleoprotein (Lymphocytic choriomeningitis virus (strain Armstrong)), sequence (P09992 whole entry, looked up): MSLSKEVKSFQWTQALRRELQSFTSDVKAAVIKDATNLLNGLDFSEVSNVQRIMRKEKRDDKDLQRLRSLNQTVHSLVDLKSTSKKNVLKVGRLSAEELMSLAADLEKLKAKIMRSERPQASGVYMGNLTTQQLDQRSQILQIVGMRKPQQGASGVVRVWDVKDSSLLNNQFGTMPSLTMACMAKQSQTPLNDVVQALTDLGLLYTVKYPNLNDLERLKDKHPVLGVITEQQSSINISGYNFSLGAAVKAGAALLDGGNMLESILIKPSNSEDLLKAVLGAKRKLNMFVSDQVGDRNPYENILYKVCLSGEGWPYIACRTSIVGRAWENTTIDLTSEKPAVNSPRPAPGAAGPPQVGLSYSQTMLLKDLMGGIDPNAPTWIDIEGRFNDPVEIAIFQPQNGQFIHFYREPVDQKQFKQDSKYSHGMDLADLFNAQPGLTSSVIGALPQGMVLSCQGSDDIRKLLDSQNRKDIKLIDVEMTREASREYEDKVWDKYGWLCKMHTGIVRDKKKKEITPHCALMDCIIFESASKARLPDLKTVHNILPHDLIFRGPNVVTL
Alpha-galactosidase (Coffea arabica), sequence (Q42656 whole entry, looked up): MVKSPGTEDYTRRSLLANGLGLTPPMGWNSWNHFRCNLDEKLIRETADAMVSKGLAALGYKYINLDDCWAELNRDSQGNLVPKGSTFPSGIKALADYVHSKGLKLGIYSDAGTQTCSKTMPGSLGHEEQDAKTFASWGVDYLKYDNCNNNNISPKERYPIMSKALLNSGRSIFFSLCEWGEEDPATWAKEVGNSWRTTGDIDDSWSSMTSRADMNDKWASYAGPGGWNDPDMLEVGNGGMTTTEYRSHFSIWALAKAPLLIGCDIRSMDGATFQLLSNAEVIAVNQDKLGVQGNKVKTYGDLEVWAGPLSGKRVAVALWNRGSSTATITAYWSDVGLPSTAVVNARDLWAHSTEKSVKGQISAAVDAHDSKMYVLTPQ

Clc1ccc(N2CCN(Cc3c[nH]c4ncccc34)CC2)cc1
inactive: all assays above

N[C@@H](Cc1ccc(O)c(I)c1)C(=O)O
inactive: all assays above

NC1(C(=O)O)CC1
inactive: all assays above

O=c1[nH]c2cc(Cl)ccc2c(O)c1-c1ccc(Oc2ccccc2)cc1
inactive: all assays above

Cc1nc(N=Nc2ccc(C(=O)O)cc2)c(COP(=O)(O)O)c(C=O)c1O
inactive: all assays above

Nc1ccc(-c2nc3ccc(-c4nc5ccc(N)cc5[nH]4)cc3[nH]2)cc1
inactive: all assays above

CC(C)(C=O)Cc1cc(C(C)(C)C)c(O)c(C(C)(C)C)c1
inactive: all assays above

Cc1cccc(C(=O)NCN2CCN(c3ccccc3C#N)CC2)c1
inactive: all assays above

Oc1ccc(Cn2cc[nH]c2=S)cc1
inactive: all assays above

COc1cc(/C=C(\C#N)C(=O)c2ccc(O)c(O)c2)cc(I)c1O
inactive: all assays above

CC1(C)CCC=[N+]1[O-]
inactive: all assays above

O=c1onc2n1-c1cc(Br)ccc1OC2
inactive: all assays above

O=C(O)c1cc(=O)c2ccccc2[nH]1
inactive: all assays above

Fc1ccc(C(OCCCc2cnc[nH]2)c2ccc(F)cc2)cc1
inactive: all assays above

CC(N)=O
inactive: all assays above

C[C@H](NC(=O)/C(C#N)=C/c1ccc(O)c(O)c1)c1ccccc1
inactive: all assays above

CCCCCCCCCCC/C=C\C(C)(C)/C=C\CCCC(=O)O
inactive: all assays above

O=C(O)c1cc(=O)cc(C(=O)O)[nH]1
inactive: all assays above

c1ccc2nc(C3=NCCN3)ccc2c1
inactive: all assays above

CCCCCCCCCCCCCCC[C@H](O)[C@H](N)CO
inactive: all assays above

N#C/C(=C\c1c[nH]c2ccccc12)C(=O)c1ccc(O)c(O)c1
inactive: all assays above

NC(=O)c1ccccc1
inactive: all assays above

CC(C)NC[C@H](O)c1ccc(O)c(O)c1
inactive: all assays above

COC(=O)c1c(C)[nH]c(C)c1C(=O)c1ccccc1Cc1ccccc1
inactive: all assays above

NC(=O)CNCCC(c1ccccc1)c1ccccc1
inactive: all assays above

Cc1nc2c(OCc3ccccc3)cccn2c1CC#N
inactive: all assays above

O=C(O)CC[C@@H](C(=O)O)N1C(=O)c2ccccc2C1=O
inactive: all assays above

COc1cc2c(CCNC(C)=O)c[nH]c2cc1O
inactive: all assays above
